target: T1, Tyrosyl-tRNA synthetase, putative (Trypanosoma cruzi (strain CL Brener)) (UniProt Q4DSP6); assay: Trypanosoma cruzi tyrosyl tRNA synthetase (TcYRS) _High Tyrosine SOP; assay type: functional; parameters: scale not given: in the data most compounds retested in dose-response had high values; details: 30 µM
T1 sequence (whole entry): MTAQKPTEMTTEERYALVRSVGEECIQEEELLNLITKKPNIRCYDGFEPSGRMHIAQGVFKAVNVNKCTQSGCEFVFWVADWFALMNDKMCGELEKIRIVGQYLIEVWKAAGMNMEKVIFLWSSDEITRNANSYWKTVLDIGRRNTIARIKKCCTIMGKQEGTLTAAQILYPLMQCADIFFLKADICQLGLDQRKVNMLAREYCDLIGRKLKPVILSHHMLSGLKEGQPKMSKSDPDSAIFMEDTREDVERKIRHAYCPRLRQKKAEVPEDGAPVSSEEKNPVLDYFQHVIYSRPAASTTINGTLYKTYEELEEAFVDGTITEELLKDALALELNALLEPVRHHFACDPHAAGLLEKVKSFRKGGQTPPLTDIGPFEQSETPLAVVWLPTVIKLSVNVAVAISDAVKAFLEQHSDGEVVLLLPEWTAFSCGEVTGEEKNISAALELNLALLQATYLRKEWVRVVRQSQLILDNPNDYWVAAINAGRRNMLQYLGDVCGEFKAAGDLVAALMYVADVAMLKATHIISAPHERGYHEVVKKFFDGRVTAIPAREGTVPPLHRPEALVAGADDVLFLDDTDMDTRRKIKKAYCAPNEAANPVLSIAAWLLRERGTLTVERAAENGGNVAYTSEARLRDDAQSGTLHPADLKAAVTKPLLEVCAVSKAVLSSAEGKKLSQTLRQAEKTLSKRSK

Row | SMILES | Percent Effect
1 | Cn1c(Cn2ccnc2)nnc1C1CCN(C(=O)C2(C)CC2)CC1 | 5.21%
2 | O=C(c1cnn(-c2ccccc2F)c1)N1CCN(CCO)CC1 | -0.546%
3 | O=C(NCCCn1cccn1)C1(c2ccc(Br)cc2)CC1 | 4.3%
4 | COCCC(=O)N1CCC2(CN(Cc3ccc(OC)c(F)c3)C2)C1 | 6.25%
5 | O=C(c1cccc(S(=O)(=O)NCCCc2ccco2)c1)N1CCOCC1 | 7.53%
6 | CC(=O)N1CCN(Cc2csc(-c3cnn(C)c3)n2)CC1 | 4.41%
7 | Cc1cnn(CCNCC(=O)NCc2ccccc2)c1 | 6.4%
8 | CCCc1cc(NC2CCc3ncnn3C2)n2ncnc2n1 (stereo not given) | 2.15%
9 | CC(C)Sc1ncccc1C(=O)NCc1ccc(CS(C)(=O)=O)cc1 | 4.17%
10 | CCc1nnc2n1CCN(Cc1ccc3c(c1)OCCO3)C2 | 2.97%
11 | Cc1ccc(CN2CC[C@H]3OCC[C@@H](C(=O)NC4CC4)[C@@H]3C2)o1 | -1.08%
12 | Cc1nc(C)n(C2CCCN(C(=O)CCc3ccncc3)C2)n1 (stereo not given) | 12.9%
13 | CCOC[C@H]1CC[C@H]2[C@H](CCN2C(=O)c2ccncc2F)O1 | 2.15%
14 | Cc1ccc(C(=O)NCC2(O)CCOCC2)cc1Br | 4.76%
15 | N#Cc1cn(C2CC2)c(=O)n(CC(O)c2ccc(OC(F)F)cc2)c1=O (stereo not given) | 0.49%
16 | O=C(CCc1nc2cccnc2[nH]1)Nc1cccnc1 | 2.12%
17 | c1cnnc(NCC2CN(Cc3cccc4c3OCCO4)CCO2)c1 (stereo not given) | 10.7%
18 | Cc1cc(N2CCN(Cc3ccc(-c4cc[nH]n4)o3)CC2)cc(C)n1 | 3.83%
19 | COc1ccnc(N2CCN(C(=O)CN3CCCC3=O)CC2)n1 | 8.37%
20 | N#Cc1ccnc(N2CCN(Cc3cccc(F)c3)CC2)c1 | 4.3%
